Shown are actives, neighbours in structure and some others; about 3.2% of the full set was active somewhere.
MEKK2wt PB1 HTS = raises or lowers MEK5 binding to wildtype human MEKK2 PB1 domain. Q9Y2U5. bead flow cytometry, Alexa488-MEK5 binding to MEKK2 WT; actives lie on both sides. binding response (% of control), % at 10 µM. 1.1% of 290,000 active. AID 1531; in the data active means binding response below about 67% or above about 130%
MEKK3 PB1 HTS = modulators (inhibitors or enhancers) of MEK5 binding to human MEKK3 PB1 domain; Q99759; binding response (% of control), % at 10 µM; 1.4% of 290,000 active; bead-based flow cytometry, Alexa488-MEK5 binding to MEKK3; actives lie on both sides; 0 = blocked by unlabeled MEK5, 100 = vehicle;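 active means binding response more than 3 SD above or below the average of its plate-row segment, actives on both sides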;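 further: Alexa488 bead fluorescence after subtracting the streptavidin-only scavenger bead signal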
Target sequence (Q99759 whole entry, looked up, the tested form may be a part): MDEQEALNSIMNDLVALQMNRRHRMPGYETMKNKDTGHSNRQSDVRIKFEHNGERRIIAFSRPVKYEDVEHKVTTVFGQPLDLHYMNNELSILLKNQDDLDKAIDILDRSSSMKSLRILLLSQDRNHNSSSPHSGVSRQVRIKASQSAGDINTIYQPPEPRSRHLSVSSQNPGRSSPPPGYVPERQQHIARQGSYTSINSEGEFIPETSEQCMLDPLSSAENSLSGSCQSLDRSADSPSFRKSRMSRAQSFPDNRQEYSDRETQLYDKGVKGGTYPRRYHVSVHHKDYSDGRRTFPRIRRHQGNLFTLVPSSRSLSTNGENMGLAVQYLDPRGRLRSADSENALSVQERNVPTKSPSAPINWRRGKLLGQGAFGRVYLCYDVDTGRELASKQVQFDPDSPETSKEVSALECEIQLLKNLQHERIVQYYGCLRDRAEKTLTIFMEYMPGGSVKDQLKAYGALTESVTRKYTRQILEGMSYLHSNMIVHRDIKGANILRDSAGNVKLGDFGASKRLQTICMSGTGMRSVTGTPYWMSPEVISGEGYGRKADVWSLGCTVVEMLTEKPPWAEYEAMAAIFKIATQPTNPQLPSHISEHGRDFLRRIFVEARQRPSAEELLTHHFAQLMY
SKN-1 block = C. elegans SKN-1 inhibition | C. elegans VP596 Pgst-4::GFP/RFP ratio, acrylamide-induced, 24 h | inhibition, % at 21.8 µM | 0.49% of 360,000 active;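 active means interference check ratio from 0.5 to 1.5 plus GFP to RFP signal ratio inhibition reaching or exceeding a fixed threshold, cut at about 30% in these data, passing the limit was not always enough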
CendR NRP1 mod = alters CendR peptide binding to human NRP-1; inhibition, % at 25 µM; 0.85% of 360,000 active; FAM-RPARPAR peptide binding to NRP-1, fluorescence polarization;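 active means inhibition or corrected inhibition above about 18%, plus a signal ratio from 0.5 to 1.5, limit read from the data, passing the limit was not always enough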
MEKK2mut PB1 HTS = signal of MEK5 binding to mutant human MEKK2 PB1 domain. bead flow cytometry, Alexa488-MEK5 binding to MEKK2 mutant. percent response, % at 10 µM. 0.35% of 290,000 active. AID 1530; in the data active means percent response above about 24%, passing the limit was not always enough
MEKK2wt confirm = raises or lowers MEK5 binding to wildtype human MEKK2, retest; binding response (% of control), % at 10 µM; AID 1892; 2.4% of 5,900 active; bead flow cytometry, Alexa488-MEK5 binding to MEKK2 WT; actives lie on both sides; shares compounds with MEKK3 PB1 HTS; in the data active means binding response below about 16% or above about 210%; inactive means in between
MEKK2mut confirm = signal of MEK5 binding to mutant human MEKK2, retest. bead flow cytometry, Alexa488-MEK5 binding to MEKK2 mutant. 2% of 5,900 active. shares compounds with MEKK3 PB1 HTS. percent response, % at 10 µM; in the data active means percent response mostly above about 71%, no sharp cut-off; inactive means mostly below about 38%;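 further: higher means compound restores mutant binding toward wildtype level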
MEKK3 confirm = confirmation of inhibitors of MEK5 binding to human MEKK3 | shares compounds with MEKK3 PB1 HTS | bead flow cytometry, Alexa488-MEK5 binding to MEKK3; hits give low values | binding response (% of control), % at 10 µM | 1.8% of 5,900 active;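 active means binding response below 72% of control, or above a set upper limit, though filed actives all read lower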
Each line names hits and unclear results; the compound was inactive in the other large screens (follow-up assays come after a bar, where shown); [ ] = dose if it differs, or a comment.

O=C(O)C1Cc2c([nH]c3ccccc23)C(c2ccc3c(c2)OCO3)N1 (stereo not drawn)	MEKK2wt PB1 HTS 6.0[inhibitor] | MEKK2wt confirm inactive | MEKK2mut confirm inactive | MEKK3 confirm inactive
N=C1/C(=C/c2coc3ccccc3c2=O)C(=O)N=C2SC(c3ccco3)=NN12	none
COCCNC(=O)C1(C)CCCN(C(=O)c2cccnc2SC)C1 (stereo not drawn)	none (no result: MEKK2wt PB1 HTS, MEKK3 PB1 HTS, MEKK2mut PB1 HTS)
CCN(C(=O)COC(=O)c1cnc(C)cn1)C1CCCCC1	MEKK2wt PB1 HTS 2.0[inhibitor], MEKK3 PB1 HTS 1.0[inhibitor] | MEKK2wt confirm inactive | MEKK2mut confirm inactive | MEKK3 confirm inactive
CC(C)C(=O)N1CCC1(C)C(=O)Nc1ccc2[nH]ccc2c1 (stereo not drawn)	none (no result: MEKK2wt PB1 HTS, MEKK3 PB1 HTS, MEKK2mut PB1 HTS)
O=C(NCCO)c1ccc(-c2cnc3cccnn23)cc1	none (no result: MEKK2wt PB1 HTS, MEKK3 PB1 HTS, MEKK2mut PB1 HTS)
COc1ccccc1CN1CCCC(CN(CCN(C)C)C(=O)C2CCCC2)C1 (stereo not drawn)	MEKK2wt PB1 HTS 135, MEKK2mut PB1 HTS 34 | MEKK2wt confirm inactive | MEKK2mut confirm inactive | MEKK3 confirm inactive
COc1ccc(CCNC(=O)CCN2C(=O)COc3ccccc32)cc1OC	MEKK3 PB1 HTS 81.0[inhibitor] | MEKK2wt confirm inactive | MEKK2mut confirm inactive | MEKK3 confirm inactive
COc1cc2c(cc1OC)CN(C(=O)c1ccco1)CC2	MEKK3 PB1 HTS 143 | MEKK2wt confirm inactive | MEKK2mut confirm inactive | MEKK3 confirm inactive
COc1ccccc1CN(C)C(=O)c1cc(S(=O)(=O)N2CCCCCC2)ccc1OC	none (no result: MEKK2wt PB1 HTS, MEKK3 PB1 HTS, MEKK2mut PB1 HTS)
COC(=O)c1ccnc(SCC(=O)c2ccccc2)c1	none
C[C@@H](CO)NC(=O)c1nc[nH]c1C(=O)N[C@H](C)c1ccccc1	none (no result: MEKK2wt PB1 HTS, MEKK3 PB1 HTS, MEKK2mut PB1 HTS)
Nc1ccc(NC(=O)NC2CCCCC2)cc1	none
CCCC1(C2CCCC2)NC(=O)NC1=O (stereo not drawn)	none (no result: MEKK2wt PB1 HTS, MEKK3 PB1 HTS, MEKK2mut PB1 HTS)
Cc1cnc(CN(C)C(=O)C2CCC(=O)N(CCc3ccc(Cl)cc3)C2)[nH]1 (stereo not drawn)	none (no result: MEKK2wt PB1 HTS, MEKK3 PB1 HTS, MEKK2mut PB1 HTS)
OC1CCC2CN3CCc4c([nH]c5ccccc45)C3CC2C1 (stereo not drawn)	none (no result: MEKK2wt PB1 HTS, MEKK3 PB1 HTS, MEKK2mut PB1 HTS)
C[C@H](CO)N1C[C@H](C)[C@H](CN(C)C(=O)Nc2cccc(Oc3ccccn3)c2)OCc2cnnn2CCCC1=O	none (no result: MEKK2wt PB1 HTS, MEKK3 PB1 HTS, MEKK2mut PB1 HTS)
CN1CCN(S(=O)(=O)c2ccc(NC(=O)c3ccc(Br)o3)cc2)CC1	MEKK3 PB1 HTS 41[inhibitor] | MEKK2wt confirm inactive | MEKK2mut confirm inactive | MEKK3 confirm inactive
O=C(NCCCN1CCCCCC1)C1CC(=O)N(CCc2ccccc2)C1 (stereo not drawn)	MEKK2wt PB1 HTS 147, CendR NRP1 mod 23, MEKK2mut PB1 HTS 25 | MEKK2wt confirm inactive | MEKK2mut confirm inactive | MEKK3 confirm inactive
COc1ccc(C(=O)N2CCCCC2c2cc(C(=O)NCc3ccccc3)no2)cc1 (stereo not drawn)	none (no result: MEKK2wt PB1 HTS, MEKK3 PB1 HTS, MEKK2mut PB1 HTS)
Cc1ccc(Cl)cc1N1CCN(C(=O)CSc2ccsc2[N+](=O)[O-])CC1	MEKK3 PB1 HTS 133 | MEKK2wt confirm inactive | MEKK2mut confirm inactive | MEKK3 confirm inactive
Cc1ccc(NC(=O)CSc2nnc(-c3cccnc3)s2)cc1	MEKK3 PB1 HTS 8.0[inhibitor] | MEKK2wt confirm inactive | MEKK2mut confirm inactive | MEKK3 confirm inactive
CN1CCN(Cn2cc(/C=C/C(=O)c3ccccc3)c3ccccc32)CC1	MEKK2wt PB1 HTS 142 | MEKK2wt confirm inactive | MEKK2mut confirm inactive | MEKK3 confirm inactive
CCN(CCCNC(=O)c1cc2c(-c3cccc(OC)c3)nn(C)c2s1)Cc1ccccc1	MEKK2wt PB1 HTS 149, MEKK2mut PB1 HTS 31 | MEKK2wt confirm inactive | MEKK2mut confirm inactive | MEKK3 confirm inactive
COC(=O)[C@H]1Cc2c([nH]c3ccccc23)[C@H](c2ccccc2)N1	none
COC(=O)c1ccc(CNC(=O)Cn2cnc3c(SC)nc(N)nc32)cc1	none (no result: MEKK2wt PB1 HTS, MEKK3 PB1 HTS, MEKK2mut PB1 HTS)
CC(=O)Nc1ccccc1O	none
CC1C(=O)N(Cc2cn(CC3CCCCC3)nn2)CCS(=O)(=O)N1Cc1ccc(-c2ccc(Cl)cc2)cc1 (stereo not drawn)	none (no result: MEKK2wt PB1 HTS, MEKK3 PB1 HTS, MEKK2mut PB1 HTS)
CC1=CC2=NC(=O)CC(C)(C(=O)N(CC(=O)NC3CCCC3)c3cc(C)cc(C)c3)N2C=C1 (stereo not drawn)	MEKK3 PB1 HTS 150 | MEKK2wt confirm inactive | MEKK2mut confirm inactive | MEKK3 confirm inactive
CC[C@H](C)Cc1cn([C@@H](CCCCNC(=O)OC(C)(C)C)C(=O)NCCCCCCCCCCC(=O)N2CCN(C(=O)OC(C)(C)C)CC2)nn1	none (no result: MEKK2wt PB1 HTS, MEKK3 PB1 HTS, MEKK2mut PB1 HTS)
CN(CC(=O)NCCc1ccc(F)cc1)Cc1cccc(Cl)c1	MEKK2wt PB1 HTS 6.0[inhibitor], MEKK3 PB1 HTS 5.0[inhibitor] | MEKK2wt confirm inactive | MEKK2mut confirm inactive | MEKK3 confirm inactive
O=C(NCCCN1CCCCCC1)c1ccc2c(Cl)c3c(nc2c1)CCCC3	MEKK2wt PB1 HTS 160 | MEKK2wt confirm inactive | MEKK2mut confirm inactive | MEKK3 confirm inactive
O=C(/C=C/c1ccco1)Nc1ccc(-c2nc3ccccc3[nH]2)cc1	MEKK2wt PB1 HTS 47[inhibitor], MEKK3 PB1 HTS 35[inhibitor] | MEKK2wt confirm inactive | MEKK2mut confirm inactive | MEKK3 confirm inactive
O=c1[nH]c(/C=C/c2ccccc2[N+](=O)[O-])nc2ccccc12	MEKK3 PB1 HTS 132 | MEKK2wt confirm inactive | MEKK2mut confirm inactive | MEKK3 confirm inactive
COc1cccc(C(=O)OCC(=O)NCC2CCCO2)c1 (stereo not drawn)	none (no result: MEKK2wt PB1 HTS, MEKK3 PB1 HTS, MEKK2mut PB1 HTS)
COc1cc(/C=C2\SC(=S)N(N3CCOCC3)C2=O)cc(OC)c1OC	MEKK3 PB1 HTS 141 | MEKK2wt confirm inactive | MEKK2mut confirm inactive | MEKK3 confirm inactive
CCCCN(C(=O)CSc1nnc2ccccn12)c1c(N)n(Cc2ccccc2)c(=O)[nH]c1=O	MEKK3 PB1 HTS 128 | MEKK2wt confirm inactive | MEKK2mut confirm inactive | MEKK3 confirm inactive
Cc1cccc(C)c1NC(=O)c1ccc2sc([C@@H]3O[C@H](CO)[C@H](O)[C@H](O)[C@H]3O)nc2c1	none (no result: MEKK2wt PB1 HTS, MEKK3 PB1 HTS, MEKK2mut PB1 HTS)
CN(C)CCNC(=O)COc1ccc(C23CC4CC(CC(C4)C2)C3)cc1	MEKK2wt PB1 HTS 151 | MEKK2wt confirm inactive | MEKK2mut confirm inactive | MEKK3 confirm inactive
Cc1ccc(C(C)n2cc(C(=O)NCc3ccncc3)nn2)cc1 (stereo not drawn)	MEKK2wt PB1 HTS 0.0[inhibitor], MEKK3 PB1 HTS 1.0[inhibitor] | MEKK2wt confirm inactive | MEKK2mut confirm inactive | MEKK3 confirm inactive
COc1ccc(C(c2nnnn2CC2CCCO2)N2CCN(c3cccc(C)c3C)CC2)cc1 (stereo not drawn)	MEKK3 PB1 HTS 122 | MEKK2wt confirm inactive | MEKK2mut confirm inactive | MEKK3 confirm inactive
CC(=O)NC(c1ccccc1)c1nc(-c2ccc(Cl)cc2)cs1 (stereo not drawn)	none (no result: MEKK2wt PB1 HTS, MEKK3 PB1 HTS, MEKK2mut PB1 HTS)
COc1ccccc1NC(=O)Cn1nnc(-c2ccccc2NC(=O)c2cc3ccccc3oc2=O)n1	MEKK3 PB1 HTS 76[inhibitor] | MEKK2wt confirm inactive | MEKK2mut confirm inactive | MEKK3 confirm inactive

Assay outcomes (PubChem BioAssay)
